# Assay results published in PubChem BioAssay (NCATS).
# Inconclusive results are not listed. A call without a number means that no potency is given here. Active and inactive are the calls of the source. Calls come from the whole dose curve; as a rule, active = well fitted inhibition curve with a large enough effect; inconclusive = small, poorly fitted or top-dose-only effect; inactive = flat fitted curve, though single readings scatter.
# Test: High Content Imaging Cell-Based qHTS for Inhibitors of the mTORC1 Signaling Pathway in MEF (Tsc2-/-, p53-/-) Cells (AID 2666);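 note: percent of cells scored positive for phospho-rpS6 Ser235/236 immunostaining by imaging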
# Details: series mostly up to 38.3 µM
# Description: NIH Molecular Libraries Probe Production Centers Network [MLPCN]
# NIH Chemical Genomics Center [NCGC]
# Assay Submitter (PI): Blenis, John; Hoffman, Greg; Harvard University
# NCGC Assay Overview: Thee mammalian target of rapamycin (mTOR) is an intracellular serine/threonine kinase Aberrant regulation of mTOR signaling plays a causative role in a number of human diseases, including cancer, benign tumors such as lymphangioleiomyomatosis (LAM) and Tuberous Sclerosis Complex (TSC), and metabolic diseases such as diabetes and obesity. This project aims to identify inhibitors of ribosomal protein S6 (rpS6) phosphorylation. The phosphorylation of rpS6 is a key event downstream of mTOR activation. The assay uses a phospho-specific antibody of phospho-rpS6 to detect inhibitors of mTOR activation. Mutations in the Tsc1 and Tsc2 genes are the underlying genetic lesions responsible for TSC, causing constitutive activation of the mTORC1 pathway and leading to profound effects on cell metabolism. Aberrant metabolism in cancer has recently received significant attention as a target to develop therapeutic agents in the treatment of cancer1. As Tsc2-/- cells have lost the ability to respond to energy and growth factor deprivation, these cells are unable to properly down regulate cellular biosynthetic processes in response to metabolic stress, and are thus extremely sensitive to glucose deprivation-induced death.2 A central goal of this project is to explore the unique cell survival and metabolic properties of cells with Tsc1 or Tsc2 by screening for compounds that selectively target the Tsc2-/- MEFs by screening both Tsc2-/- and WT MEF cell lines. We hope to better understand these aspects of TSC physiology in order to exploit them for therapeutic benefit.
# NCGC IN Cell Assay Protocol:
# For quantitative high throughput analysis of mTORC1 signaling, we developed a cell-based assay for immuno-fluorescence based detection of rpS6 phosphorylation on the Acumen Explorer that will be used a platform for the primary small molecule screen. Mouse embryonic fibroblasts (MEFs) are cultured in 1536-well plates using DMEM + 10% FBS. Twenty-four hrs after plating, test compounds (solubilized in DMSO) are delivered and incubated with the cells for 24 hrs at 37 degree Celsius. Following the incubation, media with compound is aspirated and the cells are fixed in 4% paraformaldehyde (PFA) containing PBS + 0.2% TX-100. Next, PFA is aspirated, cells are washed two times with PBS plus 0.2% TX-100 and the cells are blocked for 1 hr at room temperature (blocking buffer: LiCOR Blocking Buffer plus 0.2% TX-100). This is followed by aspiration and staining with Alexa-488 conjugated-phospho-rpS6 Ser235/236 antibody for 2 hours at room temperature (Cell Signaling Technology # 4803, 1:50 dilution in blocking buffer). Cells are washed two times with PBS plus 0.2% TX-100, and stained with 10 uM propidium iodide (PI) for 20-25 minutes for cell number measurement (1:500 dilution of Hoescht staining is also added for IN Cell imaging). Active wells which are selected (based on Acumen results) are imaged on the IN Cell 1000 (GE Healthcare) using the D360/40X and HQ480/40X excitation filters for the Hoechst and Alexa-488 cytoplasmic stains, respectively. The fluorescence emission filters used were HQ460/40M and HQ535/50M for the Hoechst and Alexa-488 cytoplasmic stains, respectively. The normalized phospho-S6 staining is calculated as the ratio of […] for the single concentration rapamycin control ([…] nM) and DMSO columns. […] Inhibition of the pathway is defined based on the normalized phospho-S6 intensity in rapamycin treated cells. Each treatment is reported as the % positive cells in the well, where thresholds are defined by selecting wells with the highest and lowest signal and differentiating between the % non-active and % active populations. […]
# Potency is the fitted concentration of half-maximal effect.
row,SMILES,Potency
1,NC(C(=O)O)c1cc(=O)[nH]o1 (stereo not given),inactive
2,Clc1ccc(N2CC3CCC(C2)N3)nn1,inactive
3,CC(=O)OCC1=C(C(=O)O)N2C(=O)[C@@H](NC(=O)CCC[C@@H](N)C(=O)O)[C@H]2SC1,inactive
4,CC(Cc1ccc(OCC(=O)O)cc1)NCC(O)c1cccc(Cl)c1 (stereo not given),inactive
5,CCCn1c(C)c(C(=O)c2ccc3ccccc3c2)c2ccccc21,inactive
6,NC(=O)c1cc(N2CC2)c([N+](=O)[O-])cc1[N+](=O)[O-],inactive
7,CP(=O)(O)C1=CCNCC1,inactive
8,CO[C@H]1CC=C2CCN3CCC4=C(CC(=O)OC4)[C@]23C1,inactive
9,CCCN(CCC)C1Cc2cc(OC)c(OC)cc2C1,inactive
10,C=CCN1CCc2cccc3c2[C@H]1Cc1ccc(O)c(O)c1-3,inactive
11,COc1ccc(OC)c(C(O)C(C)N)c1 (stereo not given),inactive
12,NC(Cc1ccc(N(CCCl)CCCl)cc1)C(=O)O (stereo not given),inactive
13,NNC(N)=O,inactive
14,NC(N)=NOCC[C@H](N)C(=O)O,inactive
15,c1ccc2c(c1)[I+]c1ccccc1-2,3.29 µM (active)
16,C[C@H](N)CN1CCc2ccc(Br)cc21,inactive
17,C[N+]1(C)CCOC(O)(c2ccc(-c3ccc(C4(O)C[N+](C)(C)CCO4)cc3)cc2)C1 (stereo not given),inactive
18,COc1cc(CC(C)N)c(OC)cc1I (stereo not given),inactive
19,CCn1cnc2c(Nc3cccc(Cl)c3)nc(N[C@@H]3CCCC[C@@H]3N)nc21,18.5 µM (active)
20,CC(=O)c1c(O)c(C)c(O)c(Cc2c(O)c3c(c(C(=O)/C=C/c4ccccc4)c2O)OC(C)(C)C=C3)c1O,inactive

row,SMILES,Potency
1,N#CCCN,inactive
2,O=[N+]([O-])c1cc(O)c(O)c([N+](=O)[O-])c1,inactive
3,CC(C)[C@@]1(NC(=O)[C@@H]2C[C@@H]3c4cccc5[nH]cc(c45)C[C@H]3N(C)C2)O[C@@]2(O)[C@@H]3CCCN3C(=O)[C@H](Cc3ccccc3)N2C1=O,inactive
4,O=C1C=CC(=O)C=C1,inactive
5,O=S1(=O)N(CCN2CC=C(c3c[nH]c4cc(F)ccc34)CC2)c2cccc3c2N1CCC3,inactive
6,Cc1sc2ccccc2c1CC1=NCCN1,inactive
7,CC(N)c1cccc(Cl)c1Cl (stereo not given),inactive
8,OC1CCCCC1N1CCC(c2ccccc2)CC1 (stereo not given),inactive
9,N[C@@H](Cn1ccc(=O)[nH]c1=O)C(=O)O,inactive
10,C[N+]1(C)CCN(c2ccccc2)CC1,inactive
11,CC(=O)NBr,inactive
12,Nc1ccc(CCN2CCN(c3cccc(C(F)(F)F)c3)CC2)cc1,inactive
13,OCc1cnc[nH]1,inactive
14,CCN1C[C@@]2(COC)C3[C@@H](OC)C4[C@@H]1C3([C@@H]1C[C@]3(O)[C@H](OC(=O)c5ccccc5)[C@@H]1[C@]4(OC(C)=O)[C@@H](O)[C@@H]3OC)[C@H](OC)C[C@H]2O,inactive
15,CN(C(=O)Cc1ccc(Cl)c(Cl)c1)C(CN1CCCC1)c1cccc(OCC(=O)O)c1 (stereo not given),inactive
16,CCCN(CCC)[C@H]1CCc2c(F)ccc(O)c2C1,inactive
17,C[C@H](Cc1ccc2c(c1)OC(C(=O)O)(C(=O)O)O2)NC[C@H](O)c1cccc(Cl)c1,inactive
18,N#C/C(=C/c1ccc(O)c(O)c1)C(N)=S,inactive
19,NCC(CP(=O)(O)O)c1ccc(Cl)cc1 (stereo not given),inactive
20,COC(=O)N1CCN(C(=O)Cc2ccc(Cl)c(Cl)c2)C(CN2CCCC2)C1 (stereo not given),inactive
